# Source: PubChem (several laboratories)
# Most compounds without a hit are left out; they make up all but 2.8% or so of the library.
# HIF-2a block: HIF-2a inhibition; 786-0 RCC cells HIF-2a reporter, luciferase luminescence, overnight; inhibition, % at 18.8 µM; 0.72% of 360,000 active;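 active = inhibition of the luminescence signal of 40% or more relative to plate controls, in a single-dose primary screen at 18.75 µM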
# Shn3 3UTR inh: Schnurri-3 reporter inhibition in Clone20 osteoblasts; inhibition, % at 12.5 µM; Clone20 osteoblast Shn3 3'UTR firefly luciferase, 24 h; 0.52% of 360,000 active; AID 588674;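 active = mean inhibition of at least 75% with every replicate also reaching 75%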
# MITF TRPM1 inh: reduces MITF-dependent TRPM1 promoter luciferase signal. SK-MEL-5 TRPM1 promoter luciferase, 24 h. inhibition, % at 12.5 µM. 0.83% of 330,000 active. AID 488899;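 active = mean inhibition across replicates of 60% or more, whatever share of single replicates reaches that level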
# KKLEB tox: reduces viability of KKLEB cystic fibrosis airway cells | KKLEB CF airway cells viability, ATPlite luminescence, overnight; stronger effect = lower value; cells stimulated with P. aeruginosa culture filtrate | activity change (cytotoxicity), % at 5 µM | 0.36% of 360,000 active;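 active = corrected activity change at or below -50% at 5 µM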
# CF NFkB block: blocks PAF-induced NF-kB reporter in cystic fibrosis cells; KKLEB NF-kB-GFP reporter, GFP fluorescence overnight; inhibition, % at 5 µM; 0.86% of 360,000 active; AID 588850;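 active = at least 50% inhibition at 5 µM, scaled per plate between neutral and stimulator controls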;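 note: PAF is a Pseudomonas aeruginosa culture filtrate used as stimulus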
# Peg3 prom inh: Peg3 promoter activity inhibition; HeLa PEG-Prom luciferase reporter, luminescence, overnight; inhibition, % at 20 µM; 1.7% of 360,000 active;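 active = inhibition of at least 50% at 20 µM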
# Hits are given with their value; 0 = inactive; ? = inconclusive; - = no result shown.
SMILES,HIF-2a block,Shn3 3UTR inh,MITF TRPM1 inh,KKLEB tox,CF NFkB block,Peg3 prom inh
O=C(Cc1cccc(C(F)(F)F)c1)Nc1ccccc1,0,0,0,0,0,0
COC(=O)Cc1ccc(NC(=S)NC2CC2)cc1,0,0,0,0,0,0
CC(=O)N1CCN(C(=O)CN2C(=O)NC(C)(c3ccc4ccccc4c3)C2=O)CC1 (stereo not given),0,0,-,0,0,0
COC(=O)C1C(C(=O)OC)C1(c1ccccc1)c1ccccc1 (stereo not given),0,0,0,0,0,0
NS(=O)(=O)c1ccc(N=Nc2c(-c3ccccc3)[nH]n(-c3nc(-c4ccccc4)cs3)c2=O)cc1,0,0,0,0,0,71
Cc1nc2ccc(NC(=O)c3ccc(C)c(S(=O)(=O)N4CCOCC4)c3)cc2s1,0,0,0,0,0,0
CNCC(=O)N(CC(C)C)c1c(N)n(CC(C)C)c(=O)[nH]c1=O,0,0,0,0,0,0
Brc1ccccc1OCCNCc1ccccc1,0,0,0,0,0,0
COc1cc(/C=C/C(=O)c2cccc([N+](=O)[O-])c2)cc(OC)c1OC,0,0,0,0,0,105
COc1cccc(CN(C)C(=O)c2ccc(OCC(=O)Nc3cccc(C(F)(F)F)c3)c(OC)c2)c1,0,86,0,0,0,0
O=C(NCCCN1CCOCC1)C(=O)N/N=C/c1c2ccccc2cc2ccccc12,0,0,0,0,0,70
COc1ccc(/C=C/c2ccc3ccccc3[n+]2C)cc1OC,0,92.1,0,0,0,0
O=C(CCCN1C(=O)/C(=C/c2ccccc2Cl)SC1=S)Nc1ccccn1,79.5,0,0,0,0,0
COc1ccccc1N1CCN(C(=O)CCCn2c(=S)[nH]c3ccccc3c2=O)CC1,0,0,-,0,0,68
Cc1ncc([N+](=O)[O-])n1CC(=O)N/N=C/c1ccccc1F,0,0,0,0,0,0
CCOC1=CC2=C(C(=O)C(Cl)=CC2=O)[C@@H]2CN(S(=O)(=O)c3ccc(C)cc3)[C@@H](c3ccccc3)[C@H]12,57,0,-,0,0,0
CCN(CC)P(=O)(Nc1ccccc1Br)c1ccc(N(C)C)cc1NC(=O)c1ccco1 (stereo not given),0,0,0,0,0,0
Cc1cc(/C=C2\SC(=S)N(C)C2=O)c(C)n1-c1ccccc1O,0,0,0,0,0,0
COc1ccc(Nc2cc(C)nc3ccc(C)cc23)cc1,0,0,-,0,0,0
Cc1ccsc1CN(C)Cc1nc(C2CC2)no1,0,0,0,0,0,0
CN(C)CCCNc1ncnc2sc(-c3ccccc3)cc12,0,-,0,0,0,71
c1ccc(-c2nnc(-c3ccccn3)nn2)nc1,0,0,0,0,0,0
C=CCC[C@H](Cc1ccc(F)cc1)C(=O)OC[C@H](Cc1c[nH]c2ccccc12)NC(=O)[C@@H](CC=C)CC(=O)N(CCO)Cc1ccccc1,0,0,0,0,0,54
O=C(Nc1ccccc1)c1nc[nH]c1C(=O)NCCNC(=O)c1[nH]cnc1C(=O)Nc1ccccc1,0,0,0,0,66.5,0
COc1cccc(Nc2cc(N3CCOCC3)c3nonc3c2[N+](=O)[O-])c1,0,0,0,0,0,0
SMILES,HIF-2a block,Shn3 3UTR inh,MITF TRPM1 inh,KKLEB tox,CF NFkB block,Peg3 prom inh
Cc1ccc(NC(=O)c2ccc([N+](=O)[O-])s2)cc1S(=O)(=O)N1CCOCC1,0,0,92,0,0,0
COc1cc2c(cc1OC)C(=O)C(c1ccc3c(c1)OCO3)CC2 (stereo not given),0,0,-,0,0,0
CC(C)(C)c1ccc(-c2cn(-c3ccc(Br)cc3)c3[n+]2CCCS3)cc1,0,0,90,0,0,0
C=CCN1c2ccccc2[C@]23C[C@@H](C(=O)OC)N(C(=O)c4cccs4)C2=NC(C(=O)OC)=C(C(=O)OC)[C@H]13,0,0,0,0,0,75
C=C(C)COc1ccc2c(c1)CCC1C2CCC2(C)C(=O)C(=NO)CC12 (stereo not given),0,0,0,0,64,71
CC(C)CC(=O)NC(c1cccs1)c1ccc2cccnc2c1O (stereo not given),0,89,?,0,0,0
CC(=O)NC(c1cccs1)c1cc(F)c2cccnc2c1O (stereo not given),0,0,0,0,0,0
Cc1noc2ncnc(N3CCCC3)c12,0,0,0,0,0,0
CCOC(=O)Cn1cnc(-c2ccc([N+](=O)[O-])cc2)c1,0,0,0,0,0,0
